CHO-K1 Ca PAM: nonselective activator or artifact in parental CHO-K1 calcium assay. ATP EC20, Fluo-8 calcium fluorescence; 0% at ATP EC20, 100% at ATP max. activation, % at 3 µM. 0.02% of 360,000 active. AID 602247;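 active = activation above the run cutoff, the mean activation of all test compounds plus 3 SD, cut at about 40% in these data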;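 note: peak over basal fluorescence ratio in a 140 s read after ATP addition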
CHRM1 PAM: positive allosteric modulators of human M1 muscarinic receptor. P11229. 0.088% of 360,000 active. CHO-K1 hM1, Fluo-8 calcium fluorescence, ACh EC20; 0% = ACh EC20, 100% = maximal ACh. activation, % at 3 µM; in the data active = activation above about 19%, passing the limit was not always enough
Target sequence (P11229 whole entry, looked up): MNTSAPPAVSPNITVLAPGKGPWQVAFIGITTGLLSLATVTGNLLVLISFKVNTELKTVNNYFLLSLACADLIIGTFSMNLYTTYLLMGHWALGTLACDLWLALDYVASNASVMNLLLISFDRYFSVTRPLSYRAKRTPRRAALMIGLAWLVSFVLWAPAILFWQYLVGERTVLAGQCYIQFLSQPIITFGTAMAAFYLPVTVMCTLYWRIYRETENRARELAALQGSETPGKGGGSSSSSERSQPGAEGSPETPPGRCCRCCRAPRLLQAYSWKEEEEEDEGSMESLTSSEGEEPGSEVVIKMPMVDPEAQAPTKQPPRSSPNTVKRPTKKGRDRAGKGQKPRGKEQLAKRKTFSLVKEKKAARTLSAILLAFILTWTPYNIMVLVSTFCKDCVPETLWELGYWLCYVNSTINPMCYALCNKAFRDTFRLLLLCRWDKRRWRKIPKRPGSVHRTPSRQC
M1 ag parental: nonselective activator or artifact in parental CHO-K1 cells. 0.48% of 360,000 active. activation, % at 3 µM. Fluo-8 calcium fluorescence; scaled to maximal ATP response, vehicle zero; in the data active = activation above about 15%;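 note: untransfected CHO-K1 host cells lacking M1 receptor as counterscreen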
CHO-K1 Ca antag: M1 antagonist counterscreen hit in parental CHO-K1 cells; ATP-induced calcium, Fluo-8 fluorescence; inhibition, % at 3 µM; 0.6% of 360,000 active;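 active = inhibition above a per-plate cutoff, the plate's mean sample inhibition plus 3 SD, cut at about 24% in these data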;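 note: 0% = DMSO plus EC80 ATP and 100% = DMSO alone without ATP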
M1 antag: human CHRM1 antagonism. P11229. inhibition, % at 3 µM. CHO-K1 hM1, Fluo-8 calcium fluorescence, ACh EC80 antagonist. AID 588852. 1.3% of 360,000 active;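 active = percent inhibition above its own plate's cutoff, namely the mean of that plate's compound wells plus 3 SD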;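 note: peak over basal fluorescence ratio during 140 s after agonist addition; 0% = ACh EC80 plus DMSO and 100% = DMSO alone without agonist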
CHRM1 agonist: human M1 muscarinic receptor agonism | 0.33% of 360,000 active | activation, % at 3 µM | CHO-K1 hM1, Fluo-8 calcium fluorescence, agonist mode; 0% DMSO, 100% acetylcholine EC100;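 active = activation above the run's mean compound activation plus 3 SD, cut at about 16% in these data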;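 note: peak over basal fluorescence ratio within a 140 s kinetic read after compound addition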
The depositor's hits bear a star. An excerpt weighted towards active compounds, which were near 2.4% of everything screened.

SMILES	CHO-K1 Ca PAM	CHRM1 PAM	M1 ag parental	CHO-K1 Ca antag	M1 antag	CHRM1 agonist
Cc1cc(Oc2ccccc2)nc(NCc2ccccc2)n1	-2.1	-6.3	1.1	37.8*	1.4	1.8
Clc1ccc2c(c1)C(N1CCNCC1)Cc1ccccc1S2 (stereo not given)	12.4	-25.1	1.6	-1.3	86.6*	-4.2
Cc1ccccc1NC(=O)Nc1ccc(C(F)(F)F)cc1	-8.6	-20.5	11.4	24.1*	13.5	-5.3
N#Cc1cc2c(nc1S(=O)(=O)Cc1ccccc1)CCCC2	-21.2	4.6	-0.3	22.4	-5.1	-3.2
CCCCOc1ccc(C(=O)NCC(=O)N2CCN(C/C=C/c3ccccc3)CC2)cc1	-13.5	-21.6	2.9	6.1	44.0*	12.2
CCCCOC(=O)Cn1c(=O)n(CC(=O)OCCCC)c2ccccc21	8.5	1.3	-0.1	-6.1	-4.4	-4.3
CCOC(=O)[C@@H]1[C@H]2COc3cc(OC)ccc3[C@@H]2N2C(=O)N(c3ccc(C(F)(F)F)cc3)C(=O)[C@@]12C	20.3	3.0	0.0	-13.3	-1.9	-6.9
COc1ccc(OC)c(NC(=O)C(CC(=O)O)NCc2ccco2)c1 (stereo not given)	19.5	7.2	1.7	-10.5	-8.7	-2.6
O=C(NNC(=O)c1cnccc1C(F)(F)F)c1ccccc1	7.4	6.8	15.7*	15.6	-2.8	0.6
CS(=O)(=O)N(CC(=O)NCCC1=CCCCC1)C1CCCCC1	6.6	4.1	0.2	-3.7	-4.1	-1.2
CCCOc1ccc(C(=O)NNC(=S)NC(=O)c2ccco2)cc1	-28.0	-17.9	60.1*	21.2	17.4	67.3*
OCc1nc2ccccc2n1Cc1ccc(Cl)cc1	-4.3	-4.6	2.4	4.8	5.0	-4.5
COc1ccc(-c2c[n+]3c(n2-c2ccc(C)cc2)CCCCC3)cc1	-9.8	-7.5	0.5	16.1	33.5	-7.8
Cc1ccccc1C1=NC(C(F)(F)F)(C(F)(F)F)c2c(n(C)c(=O)n(C)c2=O)N1	-2.1	-0.7	0.9	8.5	0.1	-3.6
Cc1ccc(S(=O)(=O)Cc2ccc(C(=O)N3CCN(c4cc(C)ccc4C)CC3)o2)cc1	9.2	7.8	0.0	-2.5	-9.5	-1.2
O=C(CN1CCC(NC(=O)c2ccccc2F)CC1)Nc1ccc2c(c1)OCCO2	9.4	3.9	15.7*	6.6	-1.9	-6.6
CCOC(=O)c1ccccc1NC(=O)CN(c1ccccc1C)S(C)(=O)=O	-5.5	8.2	-0.1	30.1*	-3.7	-3.0
O=C(NCCCn1ccnc1)/C(=C\c1ccccc1Cl)NC(=O)c1ccccc1	18.1	9.3	0.1	3.9	-11.2	-4.0
Clc1ccc(SCCOCCN2CCCCC2)cc1	17.2	-22.2	1.8	-6.8	27.5*	-10.9
CCCNC(=O)c1cc(C2CCCCN2C(=O)OCC(C)C)on1 (stereo not given)	-11.9	-20.2	-0.5	4.8	41.8*	-9.4
COc1cccc(N2CCN(CC(=O)N3CCN(S(=O)(=O)c4ccc(Cl)cc4)CC3)CC2)c1	-11.9	1.7	3.2	-6.9	-9.1	-4.1
Cc1ccccc1C(=O)NNC(=S)NC(=O)c1cccs1	-24.3	-15.3	36.6*	2.4	12.5	51.1*
COc1ccccc1-n1c(-c2ccccc2)c[n+]2c1CCc1ccccc1-2	19.8	-26.0	0.8	-1.8	59.3*	-9.9
CSc1ccc(CN2CCC(C)(Oc3ccc(C(C)=O)cc3)C2)cc1 (stereo not given)	4.3	-25.0	0.5	-11.4	17.4	-8.9
CC(O)c1ccc(Oc2cnccn2)cc1 (stereo not given)	-5.4	18.9	0.4	0.5	-10.6	-2.0
COc1ccc(C(=O)Nc2ccc3c(c2)Cc2ccccc2-3)cc1	-5.7	10.2	0.0	24.1*	-1.2	0.4
CC(=O)c1cccc(-c2ccnc3c2CC(C(=O)Nc2cccc(Oc4ccccc4)c2)O3)c1 (stereo not given)	9.4	4.9	2.9	4.5	-13.1	-4.0
